Compound activity: PubChem BioAssay, several laboratories
zVAD death inh: blocks zVAD induced death of L929 cells. 0.38% of 220,000 active. L929 zVAD necroptosis rescue, ATP luminescence, 24 h; with zVAD 60 µM. viability rescue, % at 10 µM;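 active means activation, scaled between plate controls, above about 75%, limit read from the data; inactive means activation under that limit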;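 further: 0% = zVAD with DMSO and 100% = DMSO alone without zVAD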
V-ATPase pHluor: yeast V-ATPase proton transport regulation by pHLuorin; S. cerevisiae, pHLuorin cytosolic pH fluorescence; 0.37% of 350,000 active; response, % at 10 µM; in the data active means response mostly above about 7.3%, no sharp cut-off; inactive means mostly below about 5.4%; further: actives read high
Wee1 degr inh: blocks degradation of human Wee1 kinase; P30291; HeLa Luc-Wee1K328M stability, luciferase luminescence; 100% = proteasome inhibitor MG132 effect; reporter increase, % at 5 µM; 1.2% of 220,000 active; AID 1321;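 active means activation above the mean of all tested compounds plus 3 SD, set per screening run, cut at about 8.8% in these data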;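 further: cells exposed to compound for 20 h before luminescence read; 0% = DMSO alone and 100% = MG132 at 30 µM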
Target sequence (P30291 whole entry K328M): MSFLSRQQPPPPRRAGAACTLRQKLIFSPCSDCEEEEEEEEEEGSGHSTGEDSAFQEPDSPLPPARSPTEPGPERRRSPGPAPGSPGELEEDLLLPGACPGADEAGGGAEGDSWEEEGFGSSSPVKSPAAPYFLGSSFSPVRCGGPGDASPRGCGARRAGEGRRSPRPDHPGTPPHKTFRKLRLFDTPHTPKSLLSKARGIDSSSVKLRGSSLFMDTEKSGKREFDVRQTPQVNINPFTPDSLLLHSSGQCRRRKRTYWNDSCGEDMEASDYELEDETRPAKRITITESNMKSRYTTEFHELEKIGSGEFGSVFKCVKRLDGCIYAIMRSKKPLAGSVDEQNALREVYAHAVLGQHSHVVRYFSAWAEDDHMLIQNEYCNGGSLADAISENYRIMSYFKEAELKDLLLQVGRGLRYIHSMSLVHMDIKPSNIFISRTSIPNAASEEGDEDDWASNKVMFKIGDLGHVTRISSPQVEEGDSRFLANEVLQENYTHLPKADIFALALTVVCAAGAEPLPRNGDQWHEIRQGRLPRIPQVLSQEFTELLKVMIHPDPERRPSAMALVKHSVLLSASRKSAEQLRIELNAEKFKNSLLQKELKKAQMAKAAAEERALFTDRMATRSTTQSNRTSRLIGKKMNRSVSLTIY
TNF necrop inh: blocks TNF-alpha induced death of Jurkat FADD-/- cells | AID 463075 | 0.068% of 220,000 active | Jurkat FADD-/- TNF necroptosis rescue, ATP luminescence, 24 h; 0 = TNF only, 100 = no-TNF cells | activation (protection from cell death), % at 10 µM;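 active means activation, meaning protection from cell death, of at least 50% relative to plate controls; inactive means activation below 50%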;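 further: necroptosis triggered by 40 ng/mL TNF-alpha added together with compound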
HSV augment: increases HSV replication in cells | HSV replication augmentation in cells, fold increase | 0.005% of 220,000 active | maximum fold increase; in the data active means maximum fold increase above about 1.5; tested in PC3 cells
zVAD necrop conf: confirmed blocker of zVAD induced death in L929 cells. shares compounds with zVAD death inh. L929 zVAD-induced necroptosis rescue, ATP luminescence, 24 h. activation (protection from necroptosis), % at 10 µM. 16% of 760 active;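 active means mean protection from necroptosis of at least 50% over duplicate tests; inactive means mean protection below 50%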;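 further: 0% = cells with zVAD alone and 100% = vehicle cells without zVAD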
* = called active by the depositor. A selection: hits, their analogues and other compounds. The true share with any hit is near 1.4%.

`COc1ccc(/C=C(\C#N)C(=O)OCC(=O)Nc2ccc(-c3nc4ccc(C)cc4s3)cc2)cc1` gave zVAD death inh 1, V-ATPase pHluor -1, Wee1 degr inh 5, TNF necrop inh -1 and HSV augment inactive.
For CCOc1ccccc1NC(=O)Nc1ccccn1 the results were zVAD death inh 79*, V-ATPase pHluor 0, Wee1 degr inh 0, TNF necrop inh -1, HSV augment inactive and zVAD necrop conf 3.
`FC(F)(F)c1cnc2c(c1)Nc1ccccc1S2` gave zVAD death inh 98*, V-ATPase pHluor 3, Wee1 degr inh 0, TNF necrop inh 33, HSV augment inactive and zVAD necrop conf 58*.
Screening Nc1cc(C(=O)OCC(=O)NC(c2ccccc2)c2ccccc2)ccc1Cl returned zVAD death inh 85*, V-ATPase pHluor -1, Wee1 degr inh 0, TNF necrop inh -1, HSV augment inactive and zVAD necrop conf 36.
COc1ccc(S(=O)(=O)N(C)C[C@@H]2OCCCC[C@@H](C)Oc3ccc(NC(=O)NC(C)C)cc3C(=O)N([C@H](C)CO)C[C@@H]2C)cc1 was read as V-ATPase pHluor 2.
For CCOC(=O)c1c(NC(=O)C2=C(C)NC(=S)NC2c2ccc(CC)cc2)sc(C)c1C (stereo not drawn) the results were zVAD death inh 1, Wee1 degr inh -1, TNF necrop inh -13 and HSV augment inactive.
Screening O=C(N/N=C/C=C/c1ccccc1)c1cc(C2CC2)[nH]n1 returned zVAD death inh 77*, V-ATPase pHluor 0, Wee1 degr inh -1, TNF necrop inh 8, HSV augment inactive and zVAD necrop conf 4.
C/C(=N\OCc1ccccc1C#N)c1cc2ccccc2o1 was read as zVAD death inh 0, V-ATPase pHluor -5, Wee1 degr inh 0, TNF necrop inh 0 and HSV augment inactive.
Screening Cc1ccc(C(=O)CCC(=O)N2CCN(C(=O)c3ccco3)CC2)cc1 returned zVAD death inh 76*, V-ATPase pHluor 5, Wee1 degr inh -1, TNF necrop inh -1, HSV augment inactive and zVAD necrop conf 8.
For CCN(CC)c1ccc(N/C(N)=N/c2nc(C(F)(F)F)cc(=O)[nH]2)cc1 the results were zVAD death inh 91*, V-ATPase pHluor 1, Wee1 degr inh -3, TNF necrop inh -2, HSV augment inactive and zVAD necrop conf 0.
For Cc1ccc(NC(=O)c2ccc(Cl)cc2Cl)cc1O the results were zVAD death inh -1, V-ATPase pHluor 5, Wee1 degr inh -1, TNF necrop inh -4 and HSV augment inactive.
For CC(C)(C)c1ccc(/C=N/N2CCN(c3ccccn3)CC2)cc1 the results were zVAD death inh 82*, V-ATPase pHluor 2, Wee1 degr inh -1, TNF necrop inh 10, HSV augment inactive and zVAD necrop conf 31.
For COc1cc(/C=N/Nc2ccc(C(F)(F)F)cn2)cc(OC)c1O the results were zVAD death inh 81*, V-ATPase pHluor 1, Wee1 degr inh 5, TNF necrop inh 36, HSV augment inactive and zVAD necrop conf 75*.
For O=C(COc1cccc(NC(=O)c2cccs2)c1)c1ccc(F)cc1 the results were zVAD death inh 4, V-ATPase pHluor 1, Wee1 degr inh 0, TNF necrop inh 6 and HSV augment inactive.
CC1CCCN(Cc2c(O)ccc3c(=O)c(-c4nc5ccccc5s4)c(N)oc23)C1 (stereo not drawn) was read as zVAD death inh 78*, V-ATPase pHluor -3, Wee1 degr inh -1, TNF necrop inh -4, HSV augment inactive and zVAD necrop conf 38.
Screening Cc1cc(C)n(CCNS(=O)(=O)c2ccc(C)c(C)c2)n1 returned V-ATPase pHluor -1.
For Cc1cc(O)c(C(C)C)cc1NC(=O)c1ccc(Cl)cc1 the results were zVAD death inh 1, V-ATPase pHluor -3, Wee1 degr inh -2, TNF necrop inh 2 and HSV augment inactive.
Screening CCCCOc1ccc(-c2ncc([N+](=O)[O-])cn2)cc1 returned zVAD death inh 1, V-ATPase pHluor -1, Wee1 degr inh 2, TNF necrop inh -1 and HSV augment inactive.
`Cc1ccc(C(=O)Nc2ccccc2OC(F)F)cc1` gave zVAD death inh 0, V-ATPase pHluor 0, Wee1 degr inh -2, TNF necrop inh -1 and HSV augment inactive.
CN(C)C(=O)c1ccc(-c2nnc(NCc3ccccc3)c3ccccc23)cc1 was read as zVAD death inh 75*, V-ATPase pHluor -2, Wee1 degr inh -4, TNF necrop inh 2, HSV augment inactive and zVAD necrop conf 36.
For CCOC(=O)N1CCN(C(=O)c2ccc(CS(=O)(=O)c3ccccc3OC)o2)CC1 the results were zVAD death inh 0, V-ATPase pHluor 3, Wee1 degr inh -4, TNF necrop inh -4 and HSV augment inactive.
